Source: PubChem (Center for Chemical Genomics, University of Michigan)
Dicer processing – blocks human Dicer maturation of pre-miR-21; Q9UPY3; cat-ELCCA pre-miR-21 Dicer processing, chemiluminescence; hits give high values; z-score at 25 µM; 47,000 tested, 6% active; AID 1347074; in the data active = z-score above about 3, passing the limit was not always enough;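 also: plate controls were vehicle for no effect and no enzyme for full effect; higher signal means more uncleaved substrate so more Dicer inhibition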
* = called active by the depositor. This is one part of a sample in which hits are shown more often than they occur.

SMILES | Dicer processing
Cc1cc2n(n1)C(c1ccsc1)Nc1c(C)cccc1-2 (configuration not stated) | -0.46
Oc1ccccc1-c1ccnc2cc(-c3ccc(Cl)cc3)nn12 | 3.29*
CCCCn1c2ccccc2c2ccccc21 | 0.42
COc1ccc(O)c(C2=NN3C(C2)c2cccc(OC)c2OC3c2ccncc2)c1 (configuration not stated) | 6.23*
CC1CCc2sc3ncnc(NCCCN4CCOCC4)c3c2C1 (configuration not stated) | 10.9
COc1ccc(O)c(C2=NN3C(C2)c2cccc(OC)c2OC3c2cccc(F)c2)c1 (configuration not stated) | 1.73
COc1ccc(O)c(C2=NN3C(C2)c2cccc(OC)c2OC3c2cccc(O)c2)c1 (configuration not stated) | 5.07*
COc1ccc(Br)cc1CN1CCN(Cc2ccncc2)CC1 | 2.07
Cc1ccc(-c2noc(CSc3nc(N)cc(=O)[nH]3)n2)cc1 | 1.23
Nc1nc(Nc2ccccc2)nc(NCc2ccccc2)c1[N+](=O)[O-] | 2.43
COC(=O)CNC(=O)Cn1cnc2c1c(=O)n(C)c(=O)n2C | 2.86
CC(C)(C)C1CCc2c(sc(NC(=O)CCC(=O)O)c2C(=O)Nc2ccccc2Cl)C1 (configuration not stated) | -0.75
Cc1ccc(C(=O)CC2(O)C(=O)N(CCc3ccccc3)c3ccc(Br)cc32)o1 (configuration not stated) | 2.46
O=C(c1ccc(F)cc1)c1coc2ccc(O)cc12 | -2.72
CCCCn1c(C)cc(=S)cc1C | 4.49*
O=C(N1CCN(CCO)CC1)N1c2ccccc2C=Cc2ccccc21 | -0.57
Cc1ccnc(-n2c(=S)[nH]c3sc(C)c(C)c3c2=O)c1 | 0.49
O=C1c2ccccc2C(=O)N1CNc1ccccc1Oc1ccc(Cl)cc1Cl | -0.05
COc1ccc(OC)c(CNc2nc3ccccc3n2CCN2CCCCC2)c1 | 3.82*
OCCCc1nc2ccccc2n1CCCCOc1ccc(Cl)cc1 | 6.06*
Cn1c(-c2ccc(Cl)cc2)cnc1NCc1ccc(F)cc1F | 3.27*
COC(=O)Nc1ccc(SC(F)(F)F)cc1 | 0.55
NC(=S)N/N=C\Cc1nnnn1-c1ccccc1 | -0.56
CCOC(=O)c1ccc(-n2c(C)c3c(OCC)cccc(=O)c3c2C)cc1 | 3.62*
CC(C)Oc1ccc(C2N3CC4(C)CN2CC(C)(C3)C4=O)cc1 (configuration not stated) | 0.16
SMILES | Dicer processing
CN(C)/C=C1\COc2ccc(Cl)cc2C1=O | -0.28
COc1ccc(NS(=O)(=O)c2cccc(S(=O)(=O)c3ccc(Cl)cc3)c2)cc1 | 3.43*
O=C(NCc1ccc(F)cc1)c1cnn2c1NC(c1cccs1)CC2C(F)(F)F (configuration not stated) | 2.22
O=C1c2ccc([N+](=O)[O-])cc2C(=O)N1CNc1cc(C(F)(F)F)cc(C(F)(F)F)c1 | 1.92
CCOC(=O)c1c(C)oc2c1c1c(c3ccccc32)OCN(CC2CCCO2)C1 (configuration not stated) | -0.52
O=S(=O)(Nc1ccc(F)c(Cl)c1)c1cc(Br)c(Br)s1 | 0.26
CCn1nc(C)cc1-c1nnc(SCC(=O)c2ccccc2)n1-c1ccccc1 | 2.17
O=C1CC(c2cccc(Cl)c2)Cc2nc(N3CCc4ccccc43)ncc21 (configuration not stated) | -0.39
O=C(O)C(c1ccccc1)(c1ccccc1)c1ccccc1 | 1.05
Brc1ccc(OCc2nc(-c3ccncc3)no2)cc1 | -0.18
Cc1cccc(C)c1OCCn1cncn1 | 3.27*
CCOC(=O)c1c(C)nsc1N/N=C(\C#N)C(=O)c1ccc(Cl)cc1 | 1.57
O=C(NCC1CC1)Nc1ccc2c(c1)CCO2 | 1.04
COC(=O)C1=C(C)NC2=C(C(=O)CC(C)(C)C2)C1c1ccc(C(=O)OC)cc1 (configuration not stated) | -0.94
COc1ccc(OCCn2c(C)nc3ccccc32)cc1 | 0.43
CC1=C(C(=O)OCC2CCCO2)C(c2cccc(C)c2)C2=C(CC(C)(C)CC2=O)N1 (configuration not stated) | 2.23
c1ccc2oc(NC3=NCN(Cc4ccc5c(c4)OCO5)CN3)nc2c1 | 2.26
C=CCN1C(=O)C2(/C(=C(/O)c3ccc(OCC)cc3)C(=O)C(=O)N2CC2CCCO2)c2ccccc21 (configuration not stated) | -0.24
O=C1CC(c2cccc(Cl)c2)Cc2nc(NCc3ccco3)ncc21 (configuration not stated) | 2.31
Cc1noc(C)c1-c1nc(CSc2n[nH]c(=O)n2Cc2ccco2)no1 | 6.63
CC(=O)Nc1ccc([N+](=O)[O-])c(C(=O)O)c1 | -1.38
O=S(=O)(c1ccc(Cl)c(Cl)c1)N1CCSCC1 | 1.46
CN1CCc2c(sc3c2C(=O)NC(c2ccc(OCc4ccccc4)cc2)N3)C1 (configuration not stated) | -1.42
Cn1c(-c2ccc(F)cc2)cnc1NCc1ccc(Br)cc1 | 3.7
CCCOc1ccc(-c2cn3ccccc3n2)cc1 | 3.86*
SMILES | Dicer processing
C/C(Nc1ccccc1F)=C1/CCOC1=O | 0.1
Cc1c([N+](=O)[O-])c(/C=C/N(C)C)nn1C | 1.33
N#C/C(=C\Nc1ccccn1)C(=O)c1ccccc1 | 0.39
O=C(c1cc(-c2ccc3c(c2)OCO3)nc2ccccc12)N1CCN(Cc2ccc3c(c2)OCO3)CC1 | 1.39
CCOC(=O)c1ccc2nc(C(F)(F)F)cc(NC3CCN(Cc4ccccc4)CC3)c2c1 | -3.13
COc1cc(C(F)(F)F)c(C(=O)Nc2c(C)cccc2C)cn1 | -0.66
COc1ccc(-c2cc(C(F)(F)F)nc(SCCC(=O)N3CCCC3)n2)cc1 | 3.26*
CSC1=NN(C)c2cnn(C)c(=O)c2S1 | 3.01
CCCOCC1CC2(CC(C)(c3csc(Nc4ccc(C)cc4)n3)OC2=O)C(=O)O1 (configuration not stated) | 1.3
CCOC(=O)c1nnn(Cc2ccccc2)c1N | 1.74
COc1cccc(C2Nc3c(C)cccc3-c3cc(C)nn32)c1O (configuration not stated) | 4.94*
CNc1ccccc1C(=O)NNc1ccc(Cl)cc1 | 1.07
COC(=O)c1ccc2nc(C)c(C)nc2c1 | 2.43
CCOc1cccc(=O)c2c(C)n(-c3ccc(C(=O)O)cc3)c(C)c12 | 10.1*
CCOC(=O)c1nnn(-c2nonc2N)c1-c1cccs1 | -0.05
CCOc1ccc(-c2oc3ccc(C)cc3c(=O)c2O)cc1OC | -1.49
CC(CN(C)C)OC(=O)c1ccc2c(c1)OCO2 (configuration not stated) | 2.51
O=C(c1ccco1)N1CCN(Cc2ccc3c(c2)OCO3)CC1 | 6.17*
